An excerpt weighted towards active compounds, which were near 3.5% of everything screened.
UGM FP inh – Mtb UDP-galactopyranose mutase inhibition | AID 504406 | 320,000 tested, 0.06% active | P9WIQ1 | purified UGM, fluorescence polarization probe displacement | inhibition, % at 10 µM; in the data active = inhibition above about 10%, passing the limit was not always enough
Rv3671c inh – Rv3671c (M. tuberculosis) protease inhibition; inhibition, % at 5.96 µM; 320,000 tested, 0.048% active; in the data active = inhibition above about 38%;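 note: extracellular domain of Rv3671c used as enzyme; 0% = enzyme with DMSO and 100% = no enzyme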
Target sequence (P9WHR9 whole entry, looked up, the tested form may be a part): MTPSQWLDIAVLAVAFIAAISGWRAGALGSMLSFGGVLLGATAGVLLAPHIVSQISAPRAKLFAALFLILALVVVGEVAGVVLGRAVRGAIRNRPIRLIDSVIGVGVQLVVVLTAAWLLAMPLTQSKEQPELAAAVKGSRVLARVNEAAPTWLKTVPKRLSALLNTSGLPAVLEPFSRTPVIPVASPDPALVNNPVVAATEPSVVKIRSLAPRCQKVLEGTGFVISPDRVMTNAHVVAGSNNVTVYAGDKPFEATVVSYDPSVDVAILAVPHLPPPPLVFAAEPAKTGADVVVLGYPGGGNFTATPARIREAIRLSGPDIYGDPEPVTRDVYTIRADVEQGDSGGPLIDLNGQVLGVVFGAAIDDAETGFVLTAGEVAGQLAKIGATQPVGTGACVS
FBA Mtb inh – Mtb fructose-bisphosphate aldolase inhibition; P9WQA3; purified M. tuberculosis FBA, fluorescence read-out; inhibition, % at 1 µM; 360,000 tested, 2.3% active; AID 588726;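 note: 0% = vehicle and 100% = reference inhibitor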
GDH-TPI counter-1 – counter-screen for M. tuberculosis FBA inhibitors: GDH-TPI coupled enzymes; GDH-TPI coupled enzyme counterscreen, NADH absorbance; inhibition, % at 4.8 µM; 360,000 tested, 1.2% active; AID 588335; in the data active = inhibition above about 30%;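 note: 0% = DMSO wells and 100% = wells lacking the enzyme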
Mtb bLac sens – beta-lactam sensitization of Mtb H37Rv; inhibition, % at 25 µM; 330,000 tested, 0.27% active; M. tuberculosis H37Rv growth with meropenem, percent inhibition; AID 434955; call rule not given here;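 note: growth measured after seven days incubation then overnight dye step; 0% = bacteria only wells and 100% = bacteria with antibiotic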
Mtb FBA confirm – Mtb FBA inhibition, confirmed; inhibition, % at 1 µM; purified M. tuberculosis FBA, fluorescence read-out; 5,600 tested, 78% active; shares compounds with FBA Mtb inh;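 note: 0% = vehicle wells and 100% = reference inhibitor wells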
GDH-TPI counter-2 – GDH-TPI inhibition counter-screen for FBA inhibitors. AID 652141. shares compounds with FBA Mtb inh. inhibition, % at 1 µM. GDH-TPI coupled enzyme counterscreen, fluorescence. 5,600 tested, 81% active; in the data active = inhibition above about 10%
GDH-TPI DR – counter-screen for M. tuberculosis FBA inhibitors: GDH-TPI dose response; IC50, µM; shares compounds with FBA Mtb inh; 170 tested, 79% active; GDH-TPI coupled enzyme assay, fluorescence, artifact counterscreen; call rule not given here
Active calls of the source: *; ? = inconclusive; nt = not tested or not shown; + = active, no number. Cut-off read from the data, not from the text of the source, unless noted: active = inhibition above about 27%; inactive = the rest.

SMILES	UGM FP inh	Rv3671c inh	FBA Mtb inh	GDH-TPI counter-1	Mtb bLac sens	Mtb FBA confirm	GDH-TPI counter-2	others
CSc1ccc(/C=C/C(=O)OCC(=O)NCC2CCCO2)cc1 (stereo not given)	nt	-3.0	45.2*	30.0	2.9	52.7*	49.3*
O=C(CC(Cc1ccccc1)C(=O)O)Nc1ccc(Cl)c(Cl)c1 (stereo not given)	1.3	3.4	0.8	15.9	-1.1	nt	nt
Cc1cc(O)c2c(C)c(CC(=O)N3CCN(C(=O)C4COc5ccccc5O4)CC3)c(=O)oc2c1 (stereo not given)	-1.2	-15.6	-1.1	18.8	2.5	nt	nt
Cn1c(C(=O)N[C@@H](Cc2ccccc2)C(=O)NCCC(=O)O)cc2cc(Cl)ccc21	-1.2	nt	2.8	13.9	9.0	nt	nt
O=c1[nH]cc(C=NNc2ccccc2)c(=O)[nH]1	nt	nt	3.3	nt	nt	nt	nt
COc1cc2[nH]c3c(=O)n(CCN4CCCCC4)cnc3c2cc1OC	-0.1	5.3	40.5*	23.5	2.0	107.0*	92.4*
CC(=O)c1cc2c(s1)-c1cc(F)ccc1OC2	-3.0	0.8	87.4*	19.8	-0.1	62.8*	51.4*
COC(=O)C(C)Oc1cc(C)cc2oc(=O)c3c(c12)CCCC3 (stereo not given)	-0.8	-1.0	57.0*	-3.5	-5.6	59.1*	51.0*
CCOc1ccc(OCCCC(=O)N(C)CC(=O)Nc2ccccc2Br)cc1	2.1	-0.8	-2.4	-0.8	-8.8	nt	nt
CC(=O)Nc1c(-c2ccc3ccccc3c2)nc2ccccn12	1.6	-8.2	59.1*	13.0	3.8	41.3*	29.6*
CCCCC(=O)Nc1cccc(-c2nc3ncccc3o2)c1	-2.0	1.2	42.9*	0.5	8.9	-1.4	-5.1
CCCNC(=O)c1c(N)n(-c2cccc(OC)c2)c2nc3ccccc3nc12	3.1	-5.1	67.7*	12.6	4.0	-6.2	-4.2
O=C(Oc1cccc([N+](=O)[O-])c1)C1CCN(C(=O)c2ccc(F)cc2)CC1	4.7	-1.0	-1.9	1.4	-9.6	nt	nt
Cc1ccc2[nH]c(=O)c3cc(C(=O)NCCN4CCN(C)CC4)sc3c2c1	-1.1	-10.1	49.4*	21.8	?	196.0*	159.4*
CCOC(=O)C1=C(C)NC2=C(C(=O)CCC2)C1c1cccnc1 (stereo not given)	0.5	-0.6	36.1*	13.1	?	9.4	4.1
CC1(C)CC(N2CCCC2)=CC(=[N+]2CCCCCC2)C1	0.0	-10.8	0.3	30.3	-3.5	nt	nt
C=CCN(c1ccccc1)S(=O)(=O)c1cccc(C(=O)NNC(=O)c2ccncc2)c1	nt	7.2	0.0	10.7	-10.9	nt	nt
O=c1oc2cc(OCc3nn[nH]n3)ccc2c2c1CCCC2	2.3	-6.0	89.0*	-3.9	-7.1	-1.4	-1.7
COC(=O)c1cnc2ccccc2n1	0.5	-1.8	-1.2	3.0	-1.2	nt	nt
CN(C)c1ccc(CNC(=O)C2(C)Cc3c(-c4ccccc4)ccnc3O2)cc1 (stereo not given)	nt	nt	-2.6	-7.1	nt	nt	nt
CCN1CCN(C(=O)Nc2cccc3ccccc23)CC1	1.8	-0.1	43.9*	0.9	-3.9	71.1*	72.2*
CCOC(=O)COc1ccc2c3c(c(=O)oc2c1C)CCC3	-0.9	-9.2	17.1	6.8	84.1	nt	nt
CCc1cc2c3c(c(=O)oc2cc1OCC(=O)OC)CCCC3	-0.5	-2.4	53.7*	7.1	86.5	47.7*	31.1*
CCCSc1nnc(NC(=O)CSc2sc3c(O)cc(=O)[nH]c3c2C#N)s1	0.8	-10.5	92.7*	-3.1	-6.8	12.0	-1.1	GDH-TPI DR=>10
CC(=O)NN1C(=O)c2ccccc2NC1c1ccccn1 (stereo not given)	-0.6	-0.3	27.3*	0.4	3.1	14.3	10.1	GDH-TPI DR=5.98*
SMILES	UGM FP inh	Rv3671c inh	FBA Mtb inh	GDH-TPI counter-1	Mtb bLac sens	Mtb FBA confirm	GDH-TPI counter-2	others
N#Cc1nccnc1N1CCN(C(=O)Nc2ccccc2)CC1	-2.0	-7.8	-0.3	7.2	-10.5	nt	nt
C=CC[C@@H](CC(=O)OC(C)(C)C)C(=O)OC[C@@H]1CCCN1C(=O)[C@H](CC=C)CC(=O)NCCO	0.0	-1.7	-3.9	-0.9	-7.6	nt	nt
CC(=O)OC[C@H]1O[C@@H](Sc2cccc3cccnc23)[C@H](OC(C)=O)[C@@H](OC(C)=O)[C@@H]1OC(C)=O	1.1	-3.1	28.4*	9.6	?	57.4*	60.1*
FC(F)(F)c1cc(-c2ccco2)nc2ncnn12	-3.3	-0.2	27.4*	17.4	0.4	75.3*	56.5*
O=C(COC(=O)c1ccccc1NCCO)NCc1cccs1	0.8	-3.9	65.8*	2.9	-4.9	20.3	23.7*
COc1ccc2oc(C(=O)OCC(=O)NCCc3ccc(S(N)(=O)=O)cc3)c(C)c2c1	-1.9	1.0	37.8*	7.6	-2.5	+	183.8*
O=C(Nc1ccccn1)c1ccc(Br)c(S(=O)(=O)N2CCCCC2)c1	0.4	-10.4	51.3*	2.2	6.5	+	+
COc1ccccc1-n1c(SCC(=O)Nc2ccc(NC(C)=O)cc2)nc2c([nH]c3ccccc32)c1=O	1.8	-72.3	0.0	3.5	?	nt	nt
Cc1ccc(-c2nc3ccccc3nc2NN)cc1	1.1	-6.6	31.5*	9.2	-8.4	14.2	8.8	GDH-TPI DR=>10
COc1ccc(-n2c(N)c(C(=O)NCc3ccco3)c3nc4ccccc4nc32)c(OC)c1	-0.7	-54.6	59.6*	4.4	-12.7	-1.4	-5.0
CCN1CCSc2ccc(C(=O)NCc3ccccc3F)cc21	3.4	2.7	86.9*	12.0	2.2	+	+
O=c1cc2oc3cc(O)c(O)cc3c(-c3ccccc3O)c-2cc1O	nt	nt	-7.2	-4.4	nt	nt	nt
Cc1csc(NC(CO)c2nc3ccccc3n2CCOCCO)n1 (stereo not given)	-2.0	-0.6	2.1	-1.3	-2.8	nt	nt
COC(=O)C1=C(C)NC(=O)/C1=C\N(C)C	-2.0	-2.9	-1.4	8.7	-1.3	nt	nt
CCCCCCCNC(=O)COc1ccc2c(c1)C(=O)CC(C)(C)O2	4.8	-0.4	42.7*	2.0	-3.4	56.0*	56.4*
COc1ccc(N2CCN(C(=O)NC(=O)c3ccccc3)CC2)cc1	1.7	3.0	0.9	2.4	-15.7	nt	nt
Cn1c(=O)c2nc(Cl)c(-c3ccccc3)nc2n(C)c1=O	-0.4	-8.9	33.3*	8.1	-0.6	151.6*	105.2*
Nc1c(C(=O)NCc2ccco2)nnn1Cc1ccccc1	-1.0	1.0	-0.9	10.3	0.2	nt	nt
O=c1c2[nH]c3ccc(F)cc3c2ncn1Cc1ccncc1	0.1	-4.2	12.4	23.4	7.4	nt	nt
CCOC(=O)CN1N=C(c2ccc(C)cc2)CCC1=O	0.9	-6.8	-0.2	2.1	-3.5	nt	nt
O=C(N/N=C/c1ccc(-c2ccc(S(=O)(=O)Nc3ncccn3)cc2)o1)c1cc2ccccc2cc1O	1.0	27.3	5.4	27.0	2.0	nt	nt
